Screening data: PubChem, Broad Institute
SIRT5 inh – sirtuin-5 (human) deacylase inhibition. Q9NXA8. inhibition, % at 15 µM. 1.1% of 330,000 active. Purified SirT5, succinyl-peptide AMC, trypsin-coupled fluorescence; in the data active = inhibition above about 15%
dFosB act-1 – mouse delta FosB homodimer activation. P13346. purified delta FosB, TAMRA-CDK5 oligo fluorescence polarization; percent of positive-control signal above neutral wells. activation, % at 25 µM. 0.99% of 340,000 active. AID 493131;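 active = mean activation above about 17%, with every replicate also reaching it, limit read from the data, passing the limit was not always enough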
CDK5 inh – blocks human CDK5/p35 kinase activity | Q00535+Q15078 | Recombinant CDK5/p35, ADP-Glo luminescence, 60 min | inhibition, % at 10 µM | 0.01% of 330,000 active | AID 488839;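 active = highest replicate inhibition of at least 50% and at least 75% of replicates reaching 50%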
Target sequence (Q00535 whole entry, looked up): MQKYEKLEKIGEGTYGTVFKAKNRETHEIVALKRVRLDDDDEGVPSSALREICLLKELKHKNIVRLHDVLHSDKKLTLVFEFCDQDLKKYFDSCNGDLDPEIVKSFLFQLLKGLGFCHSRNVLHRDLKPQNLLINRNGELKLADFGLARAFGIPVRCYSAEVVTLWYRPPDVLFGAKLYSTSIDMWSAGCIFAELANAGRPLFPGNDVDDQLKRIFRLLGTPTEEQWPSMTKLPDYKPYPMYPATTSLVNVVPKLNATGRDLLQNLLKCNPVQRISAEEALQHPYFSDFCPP
Target sequence (Q15078 whole entry, looked up): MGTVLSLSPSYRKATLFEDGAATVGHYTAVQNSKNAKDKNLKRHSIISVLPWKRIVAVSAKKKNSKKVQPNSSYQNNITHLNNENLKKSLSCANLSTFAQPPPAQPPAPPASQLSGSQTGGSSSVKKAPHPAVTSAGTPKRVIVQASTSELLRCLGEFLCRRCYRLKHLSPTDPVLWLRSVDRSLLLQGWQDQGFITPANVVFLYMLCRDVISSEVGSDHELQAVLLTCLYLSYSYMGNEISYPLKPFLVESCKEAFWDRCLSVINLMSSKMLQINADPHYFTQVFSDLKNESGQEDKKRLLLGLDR
PglD DTNB – inhibitors of Campylobacter jejuni PglD acetyltransferase; purified PglD enzyme, DTNB colorimetric CoA detection; inhibition, % at 12.5 µM; 0.098% of 360,000 active; AID 602405; in the data active = inhibition above about 16%, passing the limit was not always enough
FGF22 binding – shifts melting point of recombinant human FGF22; Q9HCT0; recombinant FGF22 thermal shift, SYPRO orange fluorescence; percent of sucrose octasulfate shift, DMSO zero; activity (Tm shift, normalised), % at 9.99 µM; 1.5% of 340,000 active; AID 651658;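 active = mean Tm shift, scaled 0 neutral to 100 positive control, at about 1.3% or above, every replicate too, limit read from the data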
PvdQ acylase – blocks Pseudomonas aeruginosa PvdQ acylase activity. 0.063% of 340,000 active. purified PvdQ acylase, fluorescence plate reader. AID 488965. inhibition, % at 10 µM; in the data active = inhibition above about 30%, passing the limit was not always enough
dFosB act-2 – enhances mouse delta FosB homodimer binding to DNA; shares compounds with dFosB act-1; AID 588690; 2,400 tested, under 10 active; activation, % at 24.9 µM; purified delta FosB, TAMRA-CDK5 oligo fluorescence polarization; normalised: neutral wells 0, positive control 100;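 active = highest replicate activation at or above 34% and every replicate reaching that threshold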;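 also: higher polarization means more probe DNA bound by delta FosB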
Hits are given with their value; 0 = inactive; ? = inconclusive; - = no result shown. Only some compounds are listed: those with a hit (about 2.8% of all), similar ones and a draw of the others.

SMILES	SIRT5 inh	dFosB act-1	CDK5 inh	PglD DTNB	FGF22 binding	PvdQ acylase	dFosB act-2
CO[C@H]1CN(C)C(=O)c2cc(NC(=O)c3cc(C)on3)ccc2OC[C@@H](C)NC[C@H]1C	0	-	-	0	0	-	-
O=C(/C=C/c1cccs1)Nc1cccc(NC(=O)/C=C/c2cccs2)n1	0	21	0	0	0	0	0
COc1ccc(-c2cc(-c3cccs3)c(C#N)c(SCC(=O)NCc3ccco3)n2)cc1	-	47	0	0	-	0	0
COc1ccccc1CNC(=O)COC(=O)c1cc2ccccc2o1	0	31	0	0	0	0	0
Cc1ccc(NC(=O)c2ncn(CC(=O)NCc3nc4ccccc4[nH]3)n2)cc1C	0	47	0	0	0	0	0
O=C(NCc1ccc(F)cc1)[C@H]1[C@H](CO)[C@H]2Cn3c(cccc3=O)[C@@H]1N2Cc1cccnc1	0	-	-	0	0	-	-
CN(C)CC(=O)N1CCCCN2[C@H](C1)[C@H](c1ccc(-c3cccnc3)cc1)[C@@H]2CO	0	-	-	0	0	-	-
CC(C)Sc1nc2c(cnn2-c2ccccc2)c(=O)[nH]1	0	0	0	0	0	0	-
CCN(C[C@H]1N[C@@H](CO)[C@H]1c1ccccc1)C(=O)c1ccccc1	0	-	-	0	0	-	-
Cc1ccc(OCCCCCCN2CCNCC2)c(Br)c1	0	22.5	0	0	0	0	0
COc1ccc(-c2nnn(Cc3ccccc3)n2)cc1OC	0	0	0	0	0	0	-
O=C(C[C@H]1CC[C@H]2[C@@H](COC[C@@H](O)CN2C(=O)c2ccc(F)cc2)O1)Nc1nccs1	0	-	-	0	0	-	-
O=C(CCc1nc2ccccc2c(=O)[nH]1)Nc1nnc(SCc2ccc(F)cc2)s1	0	90	0	-	0	0	0
Cc1cc(NC(=O)CN2CCc3ccccc3C2)nc2c1c(=O)oc1ccccc12	0	30.7	0	0	0	0	0
COC(=O)c1ccc(C2C(Oc3ccc(OC)cc3)C(=O)N2CCc2ccc(F)cc2)cc1 (configuration not stated)	-	23	0	-	-	0	0
COCCn1c(=NC(=O)/C=C/c2ccccc2Cl)sc2cc(NC(C)=O)ccc21	-	27	0	-	-	0	0
Cc1ccc(OCc2nnc(SCC(=O)Nc3sc(C)c(C)c3C#N)n2C)cc1	-	26	0	0	-	0	0
COc1cc(-c2nc(-c3ccc(NC(=O)c4ccc5c(c4)OCO5)cc3)no2)cc(OC)c1OC	-	43	-	0	-	0	0
Cc1cc(OCC(=O)Nc2cc(-c3nn4c(C)nnc4s3)ccc2C)ccc1Cl	-	38	0	0	0	0	0
Cc1cc(-c2nn(-c3ccccc3F)cc2CN2CCCC(O)C2)c(C)s1 (configuration not stated)	0	0	0	0	0	0	-
CCN(CC)CCNC(=S)Nc1ccc2nc(N3CCCC3)cc(C)c2c1	0	32	0	-	0	0	0
O=C(N/N=C/c1ccc(O)cc1)c1cccc(C(F)(F)F)c1	-	0	0	-	-	0	-
Cc1cc(C)c(C)c(C(=O)COC(=O)CNC(=O)CN2C(=O)c3ccccc3C2=O)c1C	0	43.2	0	0	0	0	?
CCc1nc2ccc(C(=O)N3CCN(C(C)=O)CC3)cn2c1N(CC)C(=O)NCCc1ccccc1	0	-	-	0	0	-	-
C[C@@H]1CN([C@@H](C)CO)C(=O)c2cc(NC(=O)CCC(F)(F)F)ccc2O[C@@H]1CN(C)S(=O)(=O)c1ccccc1	0	-	-	0	0	-	-
SMILES	SIRT5 inh	dFosB act-1	CDK5 inh	PglD DTNB	FGF22 binding	PvdQ acylase	dFosB act-2
COc1ccc(S(=O)(=O)N(C)C[C@@H]2Oc3ccc(NC(=O)c4ccncc4)cc3C(=O)N([C@@H](C)CO)C[C@@H]2C)cc1	0	-	-	0	0	-	-
O=C(NCc1ccc2c(c1)OCO2)C1CCN(S(=O)(=O)c2ccc(F)cc2)CC1	0	0	-	0	0	0	-
COc1ccc(-c2nnn(CC(=O)NCc3ccc4c(c3)OCO4)n2)cc1OC	0	29.0	0	-	0	0	0
Cc1nn(Cc2c(Cl)cccc2Cl)c(C)c1NC(=O)c1sc2ccccc2c1Cl	-	40	0	0	-	0	0
O=C(N/N=C/c1ccc(-c2cccc(C(F)(F)F)c2)o1)c1ccccc1O	-	31.6	0	-	-	0	0
CCOC(=O)C1=C(C)NC(SCC(N)=O)=C(C#N)C1c1cccs1 (configuration not stated)	-	0	0	-	-	0	-
COC(=O)[C@@]1(Cc2ccccc2)C=C[C@@H](C)N1C(C)=O	0	0	0	0	0	0	-
COc1ccccc1NC(=O)c1sc2ncn(CC(=O)Nc3ccccc3)c(=O)c2c1C	0	48.9	0	0	0	0	0
Cc1cc(/C=N/NC(N)=S)c(C)n1-c1ccc(Cl)c(Cl)c1	0	0	0	-	0	0	-
CN1C(=O)c2cc(NC(=O)c3ccc(F)c(F)c3)ccc2OC[C@H]2O[C@H](CC(=O)N3CCOCC3)CC[C@@H]21	0	-	-	0	0	-	-
COc1ccccc1-c1ccc2c(c1)O[C@@H](CN(C)C)[C@@H](C)CN([C@@H](C)CO)S2(=O)=O	0	-	-	0	0	-	-
COCCN(C(=O)COC(=O)/C=C/c1ccc(SC)cc1)c1c(N)n(Cc2ccccc2)c(=O)[nH]c1=O	0	21	0	0	0	0	0
Cc1c(C2=CCN(S(=O)(=O)c3ccc(Br)cc3)CC2)c2ccccc2n1C	-	32	0	-	-	0	0
Cc1ccc(NC(=O)[C@H](NC(=O)[C@@H]2Cc3ccccc3CN2)c2ccccc2)c(C)c1	0	0	0	0	0	0	-
O=C1N/C(=N/N=C/c2ccco2)SC1Cc1ccccc1 (configuration not stated)	0	21	0	0	0	0	0
C[C@H](CO)N1C[C@H](C)[C@@H](CN(C)Cc2ccc3c(c2)OCO3)Oc2c(NS(=O)(=O)c3ccc(F)cc3)cccc2C1=O	0	-	-	0	0	-	-
Cc1ccc(C2(C(F)(F)F)NC(=O)N3C(=C2C#N)Nc2ccccc23)cc1 (configuration not stated)	-	23	0	0	-	0	0
OCCN1CCN(c2nc(-c3ccccc3O)nc3ccccc23)CC1	0	24	0	0	0	0	0
CCOc1cccc(-c2cc(C(=O)N/N=C/c3ccc(OC)c(CN4CCOCC4)c3)c3ccccc3n2)c1	-	39	0	-	-	0	0
COc1cc2c3nnc(-c4ccc(F)cc4)c-3cn(Cc3ccc(F)cc3)c2cc1OC	-	37	0	0	0	0	0
CN1C(=O)c2cc(NC(=O)c3ccc(F)cc3)ccc2OC[C@@H]2O[C@H](CC(=O)NCC3CC3)CC[C@H]21	0	-	-	0	0	-	-
COc1ccc2cc(C(=O)Nc3ccc(Cl)cc3)sc(=O)c2c1OC	-	71	0	-	-	0	0
CO[C@@H]1CN(C)C(=O)c2cc(NC(=O)Nc3ccccc3)ccc2OC[C@@H](C)N(C(=O)Nc2c(C)noc2C)C[C@@H]1C	0	-	-	0	0	-	-
CC1CN(C(=O)/C(C#N)=C2\N=C(NC(=O)c3ccc(F)cc3)c3ccccc32)CC(C)O1 (configuration not stated)	0	-	-	0	0	-	-
